This is an account of results in article PMC5540273 (PLoS ONE, 2017).

Some test systems named below: PAK6; PAK7; PDGFRA; PDGFRB; PDPK1; PFTAIRE2; PHKG1; PHKG2; PIK3C2B; PIK3C2G; PIK3CA; PIK3CB; PIK3CD; PIK3CG; PIKFYVE.
What all share (settings): concentration: 1 μM, replicates: in singlicate; n = 1
Another assay deals with T1, PCTK1.
T1 construct: gene CDK16

The subject of the next assay is T2, PCTK2.
T2 construct: gene CDK17

In another assay the test system is T3, PCTK3.
T3 construct: gene CDK18

Another assay deals with T4, PFTK1.
T4 construct: gene CDK14

Another assay deals with T5, PIK4CB.
T5 construct: gene PI4KB
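Note: KINOMEscan kinase panel screen.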

For the compound `O=C(Nc1n[nH]c2cc(-c3cccc(F)c3F)ccc12)C1CC1` [SB-733894], the “%Inh” value with PAK6 is listed as 0%; with PAK7, 1%; in the assay with PCTK1, 0%; in the assay with PCTK2, 8%; with PCTK3, 5%; in the assay on PDGFRA, 23%. Also, the “%Inh” value in the assay with PDGFRB is on record as 51%; in the assay with PDPK1, 19%; in the assay on PFTAIRE2 it was 0%; in the assay with PFTK1, 0%; in the assay on PHKG1 it was 3%; in the assay with PHKG2, 25%. The “%Inh” value in the assay with PIK3C2B is given as 17%; in the assay with PIK3C2G, 15%; with PIK3CA, 0%; in the assay with PIK3CB, 0%; in the assay with PIK3CD, 0%; in the assay with PIK3CG, 19%. Further, the “%Inh” value in the assay with PIK4CB stood at 8%; in the assay on PIKFYVE, 100%.
As for `Cc1cc(NCC(c2ccccc2)c2ccccc2)nc(NCc2ccc(C(F)(F)F)cc2)n1` [GW497681], the “%Inh” value in the assay on PAK6 came out at 0%; in the assay on PAK7, 0%; in the assay on PCTK1, 0%; with PCTK2, 13%; in the assay on PCTK3, 35%; with PDGFRA, 0%. Moreover, the “%Inh” value with PDGFRB is given as 21%; in the assay with PDPK1 it was 0%; in the assay on PFTAIRE2, 13%; with PFTK1, 18%; in the assay on PHKG1, 0%; in the assay on PHKG2, 0%. For the same compound, the “%Inh” value in the assay on PIK3C2B, in the assay with PIK3C2G, in the assay on PIK3CA, in the assay on PIK3CB, in the assay with PIK3CD and in the assay on PIK3CG was 0% in each case. Also, the “%Inh” value with PIK4CB and in the assay with PIKFYVE was 0% each time.
Consider `CC(C)(C)c1ccc(C(=O)Nc2cn3cc(Cl)ccc3n2)cc1`, for which the “%Inh” value in the assay on PAK6 is 0%; in the assay with PAK7, 27%; in the assay with PCTK1, 0%; in the assay with PCTK2, 0%; in the assay with PCTK3 it was 0%; in the assay on PDGFRA, 12%. Besides, the “%Inh” value in the assay on PDGFRB was 71%; with PDPK1, 0%; with PFTAIRE2, 0%; in the assay on PFTK1, 0%; in the assay with PHKG1 it was 0%; in the assay with PHKG2, 0%. For the same compound, the “%Inh” value with PIK3C2B, with PIK3C2G, in the assay with PIK3CA, in the assay on PIK3CB, in the assay with PIK3CD and in the assay with PIK3CG was 0% each time. The “%Inh” value in the assay with PIK4CB is given as 0%; with PIKFYVE, 4%.
Turning to `Cl.Oc1ccc(-c2nc(-c3ccccc3)[nH]c2-c2ccncc2)cc1` [SB-428218], the “%Inh” value in the assay with PAK6 was 0%; in the assay on PAK7, 0%; in the assay on PCTK1 it was 4%; in the assay on PCTK2, 0%; in the assay with PCTK3 it was 20%; in the assay with PDGFRA, 0%. In addition, the “%Inh” value was found to be 13% in the assay with PDGFRB; 0% with PDPK1; 0% in the assay on PFTAIRE2; 21% in the assay with PFTK1; 49% in the assay with PHKG1; 0% with PHKG2. For the same compound, the “%Inh” value with PIK3C2B, in the assay with PIK3C2G, in the assay with PIK3CA, in the assay on PIK3CB, in the assay with PIK3CD and in the assay on PIK3CG was 0% each time. Further, the “%Inh” value in the assay with PIK4CB worked out at 0%; in the assay on PIKFYVE it was 46%.
As for `CS(=O)(=O)c1ccc(-c2nc3n(c2-c2ccncc2)CCC3)cc1` [SKF-105942], the “%Inh” value with PAK6 is listed as 99.2%; with PAK7, 0%; in the assay with PCTK1 it was 11%; in the assay with PCTK2, 0%; in the assay on PCTK3, 0%; in the assay with PDGFRA it was 0%. Besides, the “%Inh” value is 4% with PDGFRB; 0% in the assay with PDPK1; 12% in the assay with PFTAIRE2; 37% in the assay with PFTK1; 3% in the assay with PHKG1; 0% in the assay with PHKG2. Besides, the “%Inh” value in the assay with PIK3C2B, in the assay on PIK3C2G, in the assay with PIK3CA, in the assay with PIK3CB, in the assay on PIK3CD and with PIK3CG was 0% throughout. Moreover, the “%Inh” value with PIK4CB is 100%; in the assay on PIKFYVE it was 0%.
Regarding `COc1ccc(Nc2nccc(-c3cccc(NC(=O)c4cc5cc(F)ccc5[nH]4)c3)n2)cc1` [GSK1229782], the “%Inh” value in the assay on PAK6 is 11%; in the assay with PAK7 it was 51%; with PCTK1, 1%; in the assay with PCTK2, 18%; with PCTK3, 7%; with PDGFRA it was 33%. Further, the “%Inh” value turned out to be 61% in the assay with PDGFRB; 21% in the assay on PDPK1; 30% in the assay with PFTAIRE2; 24% with PFTK1; 19% in the assay with PHKG1; 0% with PHKG2. Further, the “%Inh” value in the assay on PIK3C2B is 0%; in the assay on PIK3C2G, 0%; in the assay with PIK3CA, 0%; in the assay on PIK3CB, 0%; in the assay on PIK3CD, 0%; in the assay on PIK3CG, 2%. Moreover, the “%Inh” value is listed as 0% in the assay on PIK4CB and 6% in the assay on PIKFYVE.
Take `Cc1c(Cn2ccn3c(=O)cc(N4CCOCC4)nc23)cccc1C(F)(F)F` [GSK2289044]: the “%Inh” value with PAK6 is 4%; with PAK7, 27%; in the assay with PCTK1, 2%; in the assay on PCTK2 it was 0%; in the assay on PCTK3, 8%; in the assay on PDGFRA, 0%. For the same compound, the “%Inh” value in the assay with PDGFRB amounted to 21%; with PDPK1 it was 17%; in the assay on PFTAIRE2 it was 17%; with PFTK1 it was 13%; in the assay with PHKG1 it was 0%; with PHKG2 it was 10%. Further, the “%Inh” value with PIK3C2B came to 20%; in the assay with PIK3C2G, 6%; with PIK3CA, 21%; in the assay with PIK3CB, 100%; with PIK3CD, 92%; in the assay on PIK3CG, 29%. The “%Inh” value in the assay with PIK4CB and in the assay with PIKFYVE was 0% in each case.
With `Cc1ccc(NC(=O)Nc2cc(C(C)(C)C)nn2-c2ccccc2)cc1` [GSK1014915], the “%Inh” value with PAK6 is 0%; in the assay with PAK7, 0%; with PCTK1, 6%; in the assay with PCTK2, 0%; in the assay on PCTK3, 27%; with PDGFRA, 36%. The “%Inh” value is recorded as 98.9% with PDGFRB; 0% with PDPK1; 10% with PFTAIRE2; 9% with PFTK1; 4% in the assay on PHKG1; 0% in the assay with PHKG2. Besides, the “%Inh” value with PIK3C2B, in the assay with PIK3C2G, in the assay with PIK3CA, with PIK3CB, with PIK3CD and in the assay on PIK3CG was 0% each time. Moreover, the “%Inh” value in the assay on PIK4CB was determined as 4%; in the assay on PIKFYVE, 0%.
As to `CCn1c(-c2cccnc2O)nc2cnccc21` [SB-736715], the “%Inh” value in the assay with PAK6 is listed as 0%; in the assay on PAK7, 3%; with PCTK1, 0%; in the assay with PCTK2 it was 0%; in the assay with PCTK3 it was 0%; with PDGFRA it was 0%. The “%Inh” value stood at 0% in the assay with PDGFRB; 0% in the assay on PDPK1; 11% in the assay on PFTAIRE2; 0% with PFTK1; 0% with PHKG1; 3% in the assay on PHKG2. Also, the “%Inh” value is listed as 0% in the assay on PIK3C2B; 0% in the assay on PIK3C2G; 0% in the assay on PIK3CA; 0% in the assay with PIK3CB; 0% with PIK3CD; 1% in the assay with PIK3CG. The “%Inh” value stood at 24% with PIK4CB and 22% with PIKFYVE.
For `COc1cccc(-c2cc(-c3c[nH]nc3-c3ccccn3)ccn2)c1` [GW680338], the “%Inh” value in the assay on PAK6 was 3%; in the assay with PAK7 it was 9%; with PCTK1 it was 0%; in the assay with PCTK2, 0%; with PCTK3 it was 8%; with PDGFRA, 0%. In addition, the “%Inh” value came out at 8% with PDGFRB; 0% with PDPK1; 10% in the assay on PFTAIRE2; 1% with PFTK1; 2% in the assay with PHKG1; 10% in the assay on PHKG2. For the same compound, the “%Inh” value was 7% in the assay on PIK3C2B; 11% in the assay with PIK3C2G; 4% with PIK3CA; 3% in the assay on PIK3CB; 0% in the assay on PIK3CD; 9% in the assay on PIK3CG. Moreover, the “%Inh” value in the assay with PIK4CB and in the assay with PIKFYVE was 0% in each case.
As to `Cc1ccccc1-n1cnc2c(N)ncnc21` [SKF-97510], the “%Inh” value in the assay with PAK6 was determined as 12%; in the assay on PAK7, 0%; in the assay with PCTK1 it was 0%; with PCTK2, 0%; with PCTK3, 0%; in the assay with PDGFRA, 0%. Moreover, the “%Inh” value in the assay on PDGFRB is 0%; in the assay on PDPK1, 6%; in the assay with PFTAIRE2 it was 0%; with PFTK1 it was 0%; in the assay on PHKG1, 0%; in the assay with PHKG2, 10%. In addition, the “%Inh” value stood at 0% with PIK3C2B; 10% in the assay with PIK3C2G; 0% in the assay on PIK3CA; 0% in the assay with PIK3CB; 0% in the assay on PIK3CD; 0% with PIK3CG. For the same compound, the “%Inh” value in the assay with PIK4CB and in the assay on PIKFYVE was 0% in each case.
Regarding `O=C(O)COc1ncnc2cc(-c3ccc4[nH]ncc4c3)sc12`, the “%Inh” value is on record as 0% in the assay with PAK6; 7% in the assay on PAK7; 17% with PCTK1; 0% in the assay with PCTK2; 0% with PCTK3; 45% with PDGFRA. In addition, the “%Inh” value in the assay with PDGFRB was determined as 31%; with PDPK1, 0%; in the assay on PFTAIRE2, 0%; in the assay on PFTK1, 12%; with PHKG1, 13%; with PHKG2, 3%. In addition, the “%Inh” value in the assay on PIK3C2B was 0%; in the assay on PIK3C2G it was 23%; with PIK3CA, 0%; with PIK3CB, 47%; with PIK3CD, 5%; with PIK3CG it was 0%. Further, the “%Inh” value came out at 35% with PIK4CB and 12% in the assay with PIKFYVE.
Turning to `Clc1cc(Cl)cc(Nc2ccnc(Nc3cc(Cl)cc(Cl)c3)n2)c1` [GSK175726], the “%Inh” value in the assay with PAK6 is recorded as 9%; with PAK7, 10%; in the assay on PCTK1, 0%; in the assay on PCTK2, 19%; in the assay with PCTK3 it was 0%; with PDGFRA, 14%. Further, the “%Inh” value in the assay with PDGFRB is 21%; with PDPK1 it was 19%; in the assay on PFTAIRE2, 2%; in the assay with PFTK1, 0%; in the assay with PHKG1 it was 0%; with PHKG2, 0%. The “%Inh” value stood at 6% with PIK3C2B; 0% in the assay on PIK3C2G; 5% with PIK3CA; 40% in the assay with PIK3CB; 38% in the assay on PIK3CD; 3% with PIK3CG. Also, the “%Inh” value with PIK4CB was 0%; with PIKFYVE, 1%.
With `Cc1cccc(-c2nc(Nc3ccc4[nH]ncc4c3)c3ccccc3n2)n1` [GW857175], the “%Inh” value in the assay with PAK6 was 4%; in the assay with PAK7, 0%; in the assay with PCTK1, 23%; in the assay with PCTK2, 2%; in the assay with PCTK3, 15%; with PDGFRA, 19%. Moreover, the “%Inh” value in the assay with PDGFRB is reported as 0%; with PDPK1 it was 39%; with PFTAIRE2, 0%; in the assay with PFTK1, 9%; in the assay with PHKG1 it was 0%; in the assay on PHKG2, 16%. The “%Inh” value with PIK3C2B is on record as 8%; in the assay on PIK3C2G, 43%; with PIK3CA, 0%; in the assay with PIK3CB, 7%; in the assay with PIK3CD, 18%; in the assay on PIK3CG it was 0%. Moreover, the “%Inh” value in the assay with PIK4CB is on record as 23%; with PIKFYVE, 85%.
